The supplement of paper PMC12494721
Counter-ions that a name gives are not always drawn. Unmarked numbers belong to inactive results.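 The calls were made as follows: for the amine columns active = adjusted P below 0.05 in both replicates with a change the same way and a mean fold change under 0.8 or over 1.25; inactive = the rest.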

test system: Klebsiella aerogenes DSM 30053; test: fold change of Histamine concentration vs plate DMSO controls (fold change (ratio)); higher = more amine produced, active = hit call of the paper (significant change in both replicates, either direction); conditions: incubation time: 27 h, anaerobic, 37 °C
How it was run: (§1)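 In 80 µL wells, cultures of four gut bacterial strains in mGAM started at OD 0.1 before a 1:1 dilution and grew anaerobically at 37 °C for 27 h. Compounds were added to 20 µM final, except sweeteners at 50 µM final. After extraction of whole cultures with cold acetonitrile/methanol plus 0.1% formic acid and centrifugation, amines were measured by LC–triple-quadrupole MS in dynamic MRM mode against external calibration curves, with within-batch drift correction. Values give fold change over DMSO controls on the same plate, averaged across 2 biological replicates.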

Compound | fold change of Histamine concentration
C/C(=C\C(=O)OCCCCCCCCC(=O)O)C[C@@H]1OC[C@H](C[C@@H]2O[C@H]2[C@@H](C)[C@H](C)O)[C@@H](O)[C@H]1O [Mupirocin] (20 µM) | 0.384 (active)
CC(Oc1c(Cl)cccc1Cl)C1=NCCN1 (stereo not drawn) [Lofexidine] (20 µM) | 0.922
CCOc1ccc(NC(=O)CC(C)O)cc1 (stereo not drawn) [Bucetin] (20 µM) | 0.984
CN(C)CCc1c[nH]c2ccc(Cn3cncn3)cc12 [Rizatriptan benzoate] (20 µM) | 0.934
CC(C)OC(=O)C(C(=O)OC(C)C)=C1SC=CS1 [Malotilate] (20 µM) | 0.94
CC1CS(=O)(=O)CCN1/N=C/c1ccc([N+](=O)[O-])o1 (stereo not drawn) [Nifurtimox] (20 µM) | 0.593 (active)
CC(=O)OCC(=O)[C@@]12OC3(CCCC3)O[C@@H]1C[C@H]1[C@@H]3CCC4=CC(=O)C=C[C@]4(C)[C@@]3(F)[C@@H](O)C[C@@]12C [Amcinonide] (20 µM) | 1.04
OC[C@H]1O[C@@H](c2ccc(Cl)c(Cc3ccc(O[C@H]4CCOC4)cc3)c2)[C@H](O)[C@@H](O)[C@@H]1O [Empagliflozin] (20 µM) | 0.998
CC(CN(C)C)CN1c2ccccc2Sc2ccccc21 (stereo not drawn) [Trimeprazine tartrate] (20 µM) | 0.989
CCC(=O)O[C@]1(C(=O)SCF)[C@H](C)C[C@H]2[C@@H]3C[C@H](F)C4=CC(=O)C=C[C@]4(C)[C@@]3(F)[C@@H](O)C[C@@]21C [Fluticasone propionate] (20 µM) | 1.04
OC[C@H]1O[C@@H](n2cnc3cncnc32)[C@H](O)[C@@H]1O [Nebularine] (20 µM) | 0.982
C=C1[C@H](CO)[C@@H](O)C[C@@H]1n1cnc2c(=O)[nH]c(N)nc21 [Entecavir] (20 µM) | 0.969
O=C1CN(/N=C/c2ccc(-c3ccc([N+](=O)[O-])cc3)o2)C(=O)N1 [Dantrolene sodium salt] (20 µM) | 0.984
CN1CCCN=C1/C=C/c1cccs1 [Pyrantel tartrate] (20 µM) | 0.952
C[C@H](CCc1ccccc1)NC[C@H](O)c1ccc(O)c(C(N)=O)c1 [Dilevalol] (20 µM) | 0.929
CN1CCC(=C2c3ccccc3CCc3sccc32)CC1 [Pizotifen malate] (20 µM) | 1.06
CCOC(=O)c1ccc(C#Cc2ccc3c(c2)C(C)(C)CCS3)nc1 [Tazarotene] (20 µM) | 1.02
CCC(=O)OCC(=O)[C@@]1(OC(=O)CC)[C@@H](C)C[C@H]2[C@@H]3CCC4=CC(=O)C=C[C@]4(C)[C@@]3(Cl)[C@@H](O)C[C@@]21C [Beclomethasone dipropionate] (20 µM) | 1
CC1=NN(c2ccccc2)C(=O)C1 [Edaravone] (20 µM) | 0.97
CO/N=C(\C(=O)N[C@@H]1C(=O)N2C(C(=O)OCOC(=O)C(C)(C)C)=C(/C=C\c3scnc3C)CS[C@H]12)c1csc(N)n1 [Cefditoren Pivoxil] (20 µM) | 0.988
Nc1ncnc2c1ncn2[C@@H]1O[C@H](CO)[C@@H](O)[C@@H]1O [Vidarabine] (20 µM) | 1.05
O=C(O)c1ccccc1Nc1cccc(C(F)(F)F)c1 [Flufenamic acid] (20 µM) | 0.993
CCc1ccc(CCOc2ccc(CC3SC(=O)NC3=O)cc2)nc1 (stereo not drawn) [Pioglitazone] (20 µM) | 1

test system: Clostridium sporogenes DSM 1664; test: fold change of Tryptamine concentration vs plate DMSO controls (fold change (ratio)); higher = more amine produced, active = hit call of the paper (significant change in both replicates, either direction); conditions: incubation time: 27 h, anaerobic, 37 °C
How it was run: as §1

Compound | fold change of Tryptamine concentration
CCCCCCCCCCCCCCCCCCCCCC(=O)Nc1ccn([C@@H]2O[C@H](CO)[C@@H](O)[C@@H]2O)c(=O)n1 [Enocitabine] (20 µM) | 0.984
COCC1=C(C(=O)OC(C)OC(=O)OC(C)C)N2C(=O)[C@@H](NC(=O)/C(=N\OC)c3csc(N)n3)[C@H]2SC1 (stereo partly drawn) [Cefpodoxime proxetil] (20 µM) | 0.946
COc1cccc2c1C(=O)c1c(O)c3c(c(O)c1C2=O)C[C@@](O)(C(=O)CO)C[C@@H]3O[C@H]1C[C@H](N)[C@@H](O)[C@H](C)O1 [Epirubicin hydrochloride] (20 µM) | 0.953
CN1CCCN(C(c2ccccc2)c2ccc(Cl)cc2)CC1 (stereo not drawn) [Homochlorcyclizine dihydrochloride] (20 µM) | 0.989
COc1ccc(/C=C/C(=O)Nc2ccccc2C(=O)O)cc1OC [Tranilast] (20 µM) | 0.993
CC(C)Nc1ncccn1 [Isaxonine] (20 µM) | 1.05
CC(=O)N[C@@H](CS)C(=O)O [Acetylcysteine] (20 µM) | 1.07
C=C1C[C@@]23CC[C@H]4[C@@](C)(CCC[C@@]4(C)C(=O)O[C@@H]4O[C@H](CO)[C@@H](O)[C@H](O)[C@H]4O)[C@@H]2CC[C@]1(O[C@@H]1O[C@H](CO)[C@@H](O)[C@H](O)[C@H]1O[C@@H]1O[C@H](CO)[C@@H](O)[C@H](O)[C@H]1O)C3 [Stevioside] (50 µM) | 0.986
Nc1ccc(S(=O)(=O)Nc2nccs2)cc1 [Sulfathiazole] (20 µM) | 0.968
CC(=O)OCC(=O)[C@@]1(O)CC[C@H]2[C@@H]3CCC4=CC(=O)C=C[C@]4(C)[C@@]3(F)[C@@H](O)C[C@@]21C [Isoflupredone acetate] (20 µM) | 1.03
CC(=O)CCCCn1c(=O)c2c(ncn2C)n(C)c1=O [Pentoxifylline] (20 µM) | 1.03
CCN(CC)CCOC(=O)C1(C2CCCCC2)CCCCC1 [Dicyclomine hydrochloride] (20 µM) | 0.991
CC(=O)OCC(=O)[C@@]1(O)[C@H](C)C[C@H]2[C@@H]3CCC4=CC(=O)C=C[C@]4(C)[C@@]3(F)[C@@H](O)C[C@@]21C [Dexamethasone acetate] (20 µM) | 1.06
Cc1nc2n(c(=O)c1CCN1CCC(c3noc4cc(F)ccc34)CC1)CCCC2O (stereo not drawn) [Paliperidone] (20 µM) | 0.998
O=C(Nc1cccc2c(=O)cc(-c3nnn[nH]3)oc12)c1ccc(OCCCCc2ccccc2)cc1 [Pranlukast] (20 µM) | 0.686 (active)
CCC(Cc1c(I)cc(I)c(N)c1I)C(=O)O (stereo not drawn) [Iopanoic acid] (20 µM) | 0.978
C/C(=C\C(=O)OCCCCCCCCC(=O)O)C[C@@H]1OC[C@H](C[C@@H]2O[C@H]2[C@@H](C)[C@H](C)O)[C@@H](O)[C@H]1O [Mupirocin] (20 µM) | 0.968
CC(Oc1c(Cl)cccc1Cl)C1=NCCN1 (stereo not drawn) [Lofexidine] (20 µM) | 0.975

Compound | fold change of Tryptamine concentration
CCOc1ccc(NC(=O)CC(C)O)cc1 (stereo not drawn) [Bucetin] (20 µM) | 0.999
CN(C)CCc1c[nH]c2ccc(Cn3cncn3)cc12 [Rizatriptan benzoate] (20 µM) | 1
CC(C)OC(=O)C(C(=O)OC(C)C)=C1SC=CS1 [Malotilate] (20 µM) | 0.958
CC1CS(=O)(=O)CCN1/N=C/c1ccc([N+](=O)[O-])o1 (stereo not drawn) [Nifurtimox] (20 µM) | 0.895
CC(=O)OCC(=O)[C@@]12OC3(CCCC3)O[C@@H]1C[C@H]1[C@@H]3CCC4=CC(=O)C=C[C@]4(C)[C@@]3(F)[C@@H](O)C[C@@]12C [Amcinonide] (20 µM) | 0.964
OC[C@H]1O[C@@H](c2ccc(Cl)c(Cc3ccc(O[C@H]4CCOC4)cc3)c2)[C@H](O)[C@@H](O)[C@@H]1O [Empagliflozin] (20 µM) | 1.05
CC(CN(C)C)CN1c2ccccc2Sc2ccccc21 (stereo not drawn) [Trimeprazine tartrate] (20 µM) | 1.08
CCC(=O)O[C@]1(C(=O)SCF)[C@H](C)C[C@H]2[C@@H]3C[C@H](F)C4=CC(=O)C=C[C@]4(C)[C@@]3(F)[C@@H](O)C[C@@]21C [Fluticasone propionate] (20 µM) | 0.989
OC[C@H]1O[C@@H](n2cnc3cncnc32)[C@H](O)[C@@H]1O [Nebularine] (20 µM) | 0.874
C=C1[C@H](CO)[C@@H](O)C[C@@H]1n1cnc2c(=O)[nH]c(N)nc21 [Entecavir] (20 µM) | 0.982
O=C1CN(/N=C/c2ccc(-c3ccc([N+](=O)[O-])cc3)o2)C(=O)N1 [Dantrolene sodium salt] (20 µM) | 0.968
CN1CCCN=C1/C=C/c1cccs1 [Pyrantel tartrate] (20 µM) | 1.02
C[C@H](CCc1ccccc1)NC[C@H](O)c1ccc(O)c(C(N)=O)c1 [Dilevalol] (20 µM) | 1.04
CN1CCC(=C2c3ccccc3CCc3sccc32)CC1 [Pizotifen malate] (20 µM) | 1.01
CCOC(=O)c1ccc(C#Cc2ccc3c(c2)C(C)(C)CCS3)nc1 [Tazarotene] (20 µM) | 1.17
CCC(=O)OCC(=O)[C@@]1(OC(=O)CC)[C@@H](C)C[C@H]2[C@@H]3CCC4=CC(=O)C=C[C@]4(C)[C@@]3(Cl)[C@@H](O)C[C@@]21C [Beclomethasone dipropionate] (20 µM) | 1.01
CC1=NN(c2ccccc2)C(=O)C1 [Edaravone] (20 µM) | 0.939
